Data on five molecules can be found in PubChem BioAssay.

Experiment [1] can be described thus: small molecules captured by biotinylated probe aFSTL3 – biochemical, small-molecule microarray, fluorescence 635/667, stem cell growth factor project, primary screen (AID 1064).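 Note: measures binding of the biotinylated anti-FSTL3 antibody to printed compounds.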 The conditions noted are these: higher = more signal.
Experiment [2] can be described thus: binders from COS7 lysate, DM2A8 probe, primary screen, torsin A project, cell lysate, small-molecule microarray, fluorescence 635/667 (AID 1065). The conditions noted are these: higher = more signal, COS7 lysate expressing mutant human TOR1A.
A short description of experiment [3]: small molecules captured by biotinylated probe aFGF2 – biochemical, small-molecule microarray, fluorescence 635/667, stem cell growth factor project, primary screen (AID 1067).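 Note: measures binding of biotinylated aFGF2 protein to printed compounds on slides; z-score merges feature fluorescence and signal-to-noise across triplicate slides.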 The settings on record: higher = more signal.
Experiment [4] in a line: small molecules captured by biotinylated probe aFGF10 – biochemical, small-molecule microarray, fluorescence 635/667, stem cell growth factor project, primary screen (AID 1071).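 Note: score merges 667 nm spot intensity and signal to noise from triplicate slides.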 The settings on record: higher = more signal.
The target in experiment [5] is Neurogenic locus notch homolog protein 2 (Homo sapiens) (UniProt Q04721). Description: small molecules binding Notch2 protein – biochemical, small-molecule microarray, 635 nm fluorescence, stem cell growth factors, primary screen (AID 1073). The conditions noted are these: higher = more signal.
In experiment [6] the target is Pro-neuregulin-1, membrane-bound isoform (Homo sapiens) (UniProt Q02297). Description: small molecules binding neuregulin-1 protein – biochemical, small-molecule microarray, fluorescence 635/667, psychiatric disease protein project, primary screen (AID 1075).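 Note: score combines 667 nm spot fluorescence with signal to noise.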 The settings on record: NRG1 binding, 635 nm fluorescence, higher = more signal.
In experiment [7] the test system is Neuregulin-1 EGF-like domain. Description: small molecules binding NRG1 EGF domain – biochemical, small-molecule microarray, 635 nm fluorescence, primary screen (AID 1081).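 Note: binding of the protein to compounds printed on small-molecule microarray slides.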 The conditions noted are these: higher = more signal.
A short description of experiment [8]: FRG1 expression reporter modulators in myotubes – cell-based, C2C12 myotubes, firefly/Renilla luciferase, luminescence, FRG1 inhibition for FSHD, primary screen (AID 1084). The conditions noted are these: FRG1 promoter luciferase, higher = more signal, called active from +8 up or from −8 down.
A short description of experiment [9]: small molecules captured by biotinylated probe aFST – biochemical, small-molecule microarray, fluorescence 635/667, stem cell growth factor project, primary screen (AID 1086).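 Note: score merges 667 nm fluorescence with signal-to-noise of each printed compound spot.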 The conditions noted are these: higher = more signal.
Experiment [10] is described as follows: binders of probe aHhip on microarray, primary screen, stem cell growth factor project, biochemical, small-molecule microarray, fluorescence 635/667 (AID 1087).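 Note: score merges spot fluorescence at 667nm with spot signal to noise ratio.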 The settings on record: higher = more signal.
The test system of experiment [11] is PRMT1 (protein arginine N-methyltransferase 1). As to the kind of experiment: small molecules binding arginine methyltransferase PRMT1 – biochemical, small-molecule microarray, 635 nm fluorescence, primary screen (AID 1088).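 Note: binding of Prmt1 protein to compounds spotted on small-molecule microarray slides.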 The settings on record: higher = more signal.
A short description of experiment [12]: growth effects on S. cerevisiae YJM789 – YJM789 clinical isolate, OD600, 24 h, basal, primary screen (AID 1089).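 Note: growth of clinical yeast isolate S. cerevisiae YJM 789 seeded 1000 cells per well; test concentration not given here.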 The conditions noted are these: higher = more signal, called active from +8 up or from −8 down.
Experiment [13] is described as follows: S. pombe growth modifiers, basal conditions – strain 972, OD600, 24 h, no modulator, primary screen (AID 1090).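 Note: basal condition with compound alone and no growth modifier present; test concentration not given here.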 The conditions noted are these: S. pombe 972 growth, higher = more signal, called active from +8 up or from −8 down.
Experiment [14] is described as follows: budding yeast growth modifiers under rapamycin – strain BY4716, OD600, 96 h, primary screen (AID 1091). Note: test concentration not given here. The settings on record: S. cerevisiae BY4716 + rapamycin, higher = more signal, called active from +8 up or from −8 down.
Experiment [15] has as its target Torsin-1A-interacting protein 2 (Homo sapiens) (UniProt Q8NFQ8). As to the kind of experiment: small molecules binding lysate-expressed LULL1 – cell lysate, human LULL1 lysate, 635/667 nm fluorescence, primary screen (AID 1092).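 Note: probe is lysate of COS7 cells overexpressing human LULL1; score merges per-feature 667 nm fluorescence with signal-to-noise.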 The settings on record: small-molecule microarray, hLULL1 lysate binding, 635 nm fluorescence; higher = more signal.
Experiment [16] in a line: optical density change of DRC41 E. coli – strain DRC41, OD650, 24 h, E. coli filamentation project, primary screen (AID 1093).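 Note: MC1000 strain lacking acrAB efflux and sulA so SOS filamentation is blocked; test concentration not given here.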 The settings on record: E. coli DRC41 growth, higher = more signal, called active from +8 up or from −8 down.
Experiment [17] is described as follows: probe aLefty2 binding to arrayed compounds – biochemical, biotinylated probe, 635/667 nm fluorescence, primary screen (AID 1094).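 Note: score merges spot fluorescence near 667 nm with spot signal-to-noise ratio.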 The settings on record: small-molecule microarray, higher = more signal.
For experiment [18], the system named is Noggin (protein binding on small-molecule microarray). Description: small molecules binding Noggin protein – biochemical, 635/667 nm fluorescence, primary screen (AID 1095).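 Note: score merges 667 nm feature fluorescence with signal to noise over triplicate slides.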 The settings on record: 635 nm fluorescence, higher = more signal.
Experiment [19] concerns the target Neurogenic locus notch homolog protein 3 (Homo sapiens) (UniProt Q9UM47). As to the kind of experiment: small molecules binding NOTCH3 protein – biochemical, 635/667 nm fluorescence, primary screen (AID 1096). The settings on record: small-molecule microarray, 635 nm fluorescence, higher = more signal.
Experiment [20] is described as follows: probe aEGFR binding to arrayed compounds – biochemical, biotinylated probe, 635/667 nm fluorescence, primary screen (AID 1097).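 Note: probe is a biotinylated anti-EGFR antibody binding compounds printed on slides; score combines fluorescence near 667 nm and signal to noise of each spot.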 The settings on record: small-molecule microarray, higher = more signal.

Active and inactive are the calls of the source.

Neurogenic locus notch homolog protein 2 (Homo sapiens), sequence (Q04721 whole entry, looked up, canonical isoform): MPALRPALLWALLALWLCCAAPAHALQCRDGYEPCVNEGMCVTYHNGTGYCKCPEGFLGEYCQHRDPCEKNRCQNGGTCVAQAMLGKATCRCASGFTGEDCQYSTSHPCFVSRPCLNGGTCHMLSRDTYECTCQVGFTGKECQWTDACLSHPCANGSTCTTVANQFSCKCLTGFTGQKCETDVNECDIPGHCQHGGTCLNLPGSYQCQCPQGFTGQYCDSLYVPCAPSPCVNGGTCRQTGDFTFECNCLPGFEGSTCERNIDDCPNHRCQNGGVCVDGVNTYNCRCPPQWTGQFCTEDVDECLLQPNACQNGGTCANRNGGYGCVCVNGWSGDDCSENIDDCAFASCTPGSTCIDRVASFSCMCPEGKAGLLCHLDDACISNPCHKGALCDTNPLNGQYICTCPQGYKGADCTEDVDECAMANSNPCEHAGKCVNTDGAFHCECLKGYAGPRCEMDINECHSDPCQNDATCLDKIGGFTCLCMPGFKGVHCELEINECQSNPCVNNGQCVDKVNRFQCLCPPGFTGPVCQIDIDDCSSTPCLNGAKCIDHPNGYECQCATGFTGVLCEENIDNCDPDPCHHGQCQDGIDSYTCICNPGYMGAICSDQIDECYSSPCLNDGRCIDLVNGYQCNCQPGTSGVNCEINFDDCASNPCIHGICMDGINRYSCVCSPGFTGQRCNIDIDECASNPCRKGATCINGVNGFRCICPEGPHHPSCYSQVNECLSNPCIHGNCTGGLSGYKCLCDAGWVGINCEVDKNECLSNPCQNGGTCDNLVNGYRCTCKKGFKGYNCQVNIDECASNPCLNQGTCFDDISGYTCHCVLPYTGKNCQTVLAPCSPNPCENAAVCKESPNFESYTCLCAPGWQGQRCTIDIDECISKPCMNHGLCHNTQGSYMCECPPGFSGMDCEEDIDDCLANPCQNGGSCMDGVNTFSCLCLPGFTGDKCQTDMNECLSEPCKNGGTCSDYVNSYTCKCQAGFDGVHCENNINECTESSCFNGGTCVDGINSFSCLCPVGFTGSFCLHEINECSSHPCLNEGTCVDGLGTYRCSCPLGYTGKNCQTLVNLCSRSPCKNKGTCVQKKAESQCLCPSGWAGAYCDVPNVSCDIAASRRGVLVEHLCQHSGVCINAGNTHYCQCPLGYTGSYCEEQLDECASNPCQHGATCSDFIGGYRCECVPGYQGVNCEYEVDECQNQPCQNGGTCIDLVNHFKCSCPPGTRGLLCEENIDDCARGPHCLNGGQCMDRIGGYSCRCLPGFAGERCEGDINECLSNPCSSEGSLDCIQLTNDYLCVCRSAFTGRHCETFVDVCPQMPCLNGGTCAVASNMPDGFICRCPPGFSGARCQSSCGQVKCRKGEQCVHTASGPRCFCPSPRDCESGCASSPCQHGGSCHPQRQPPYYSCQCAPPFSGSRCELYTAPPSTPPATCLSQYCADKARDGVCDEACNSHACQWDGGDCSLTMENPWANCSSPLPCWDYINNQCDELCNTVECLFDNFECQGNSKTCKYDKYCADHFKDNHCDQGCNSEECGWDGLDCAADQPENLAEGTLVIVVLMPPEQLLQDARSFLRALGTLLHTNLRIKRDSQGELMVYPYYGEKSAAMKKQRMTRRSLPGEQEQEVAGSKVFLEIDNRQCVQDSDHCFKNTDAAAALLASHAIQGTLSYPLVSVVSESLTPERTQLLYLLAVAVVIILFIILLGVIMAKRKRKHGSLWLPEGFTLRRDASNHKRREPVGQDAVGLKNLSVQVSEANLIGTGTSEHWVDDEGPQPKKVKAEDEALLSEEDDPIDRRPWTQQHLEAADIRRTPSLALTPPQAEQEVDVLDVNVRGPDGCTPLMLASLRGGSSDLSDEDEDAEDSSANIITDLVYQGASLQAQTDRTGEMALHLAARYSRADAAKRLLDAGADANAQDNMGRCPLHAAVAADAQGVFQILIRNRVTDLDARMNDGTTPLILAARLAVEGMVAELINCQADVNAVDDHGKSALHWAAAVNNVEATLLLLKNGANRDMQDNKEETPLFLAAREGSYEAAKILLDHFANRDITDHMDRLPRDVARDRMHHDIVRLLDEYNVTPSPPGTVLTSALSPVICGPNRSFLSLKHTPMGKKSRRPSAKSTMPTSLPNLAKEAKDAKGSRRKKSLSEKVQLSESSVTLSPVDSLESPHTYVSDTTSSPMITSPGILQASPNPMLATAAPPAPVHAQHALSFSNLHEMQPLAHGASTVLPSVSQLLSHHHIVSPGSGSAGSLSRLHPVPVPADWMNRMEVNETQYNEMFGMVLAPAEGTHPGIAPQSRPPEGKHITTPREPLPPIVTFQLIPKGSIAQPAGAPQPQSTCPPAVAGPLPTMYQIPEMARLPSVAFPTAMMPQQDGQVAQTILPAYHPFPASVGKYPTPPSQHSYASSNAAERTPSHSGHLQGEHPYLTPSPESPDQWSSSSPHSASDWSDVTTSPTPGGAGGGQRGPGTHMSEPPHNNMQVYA
Torsin-1A-interacting protein 2 (Homo sapiens), sequence (Q8NFQ8 whole entry, looked up): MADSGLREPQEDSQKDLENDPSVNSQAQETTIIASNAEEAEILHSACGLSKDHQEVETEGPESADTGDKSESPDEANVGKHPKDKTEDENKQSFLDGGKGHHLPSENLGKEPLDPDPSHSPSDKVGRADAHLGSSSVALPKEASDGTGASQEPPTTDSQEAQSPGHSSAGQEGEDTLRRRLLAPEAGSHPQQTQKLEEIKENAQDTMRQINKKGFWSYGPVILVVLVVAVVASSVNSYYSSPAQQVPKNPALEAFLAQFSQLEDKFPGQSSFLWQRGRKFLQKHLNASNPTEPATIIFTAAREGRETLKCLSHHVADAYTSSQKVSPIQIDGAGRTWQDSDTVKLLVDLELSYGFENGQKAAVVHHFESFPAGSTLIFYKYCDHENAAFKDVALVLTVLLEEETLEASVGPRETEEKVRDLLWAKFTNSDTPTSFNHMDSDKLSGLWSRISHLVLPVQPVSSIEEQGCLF
Pro-neuregulin-1, membrane-bound isoform (Homo sapiens), sequence (Q02297 whole entry, looked up, the tested form may be a part, canonical isoform): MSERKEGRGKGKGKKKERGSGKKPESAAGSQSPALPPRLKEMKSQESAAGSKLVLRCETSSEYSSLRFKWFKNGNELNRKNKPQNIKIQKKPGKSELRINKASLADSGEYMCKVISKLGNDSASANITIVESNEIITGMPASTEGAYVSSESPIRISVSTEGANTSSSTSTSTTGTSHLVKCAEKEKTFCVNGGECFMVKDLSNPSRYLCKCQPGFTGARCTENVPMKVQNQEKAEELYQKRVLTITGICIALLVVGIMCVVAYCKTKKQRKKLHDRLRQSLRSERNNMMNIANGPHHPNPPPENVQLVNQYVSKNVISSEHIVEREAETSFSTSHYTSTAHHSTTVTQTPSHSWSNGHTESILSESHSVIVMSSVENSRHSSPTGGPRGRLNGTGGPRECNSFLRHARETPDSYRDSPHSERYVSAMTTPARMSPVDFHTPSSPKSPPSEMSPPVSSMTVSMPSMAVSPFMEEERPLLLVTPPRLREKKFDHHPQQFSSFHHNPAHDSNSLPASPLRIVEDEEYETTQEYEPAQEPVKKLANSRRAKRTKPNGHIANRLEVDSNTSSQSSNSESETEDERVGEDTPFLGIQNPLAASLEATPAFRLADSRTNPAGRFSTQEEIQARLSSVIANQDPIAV

As for `COC(=O)[C@@]1(Cc2ccc(F)cc2)[C@H]2c3cc(C(=O)N4CCCC4)n(Cc4ccc(Cl)c(C(F)(F)F)c4)c3C[C@H]2CN1C(=O)c1ccccc1`, the composite z-score in [1] came out at 2; in experiment [2] it was 0.554; in experiment [3], 0.713; in experiment [4] it was 1.04; in experiment [5], 1.73; in experiment [6], 1.61. Besides, the composite z-score came out at 1.14 in experiment [7]; 2.44 in experiment [9]; 3.55 in [10]; 0.444 in [11]; 3.26 in [15]; 1.12 in experiment [17]. Moreover, the composite z-score in experiment [18] was -0.21; in experiment [19] it was 1.07; in [20], 0.915. In addition, the z-score is 0.339 (inactive) in experiment [8]; 0.307 (inactive) in experiment [12]; 2.12 (inactive) in experiment [13]; 3.84 (inactive) in experiment [14]; -0.482 (inactive) in experiment [16].

Turning to `C[N+](C)(C)CCCCNC(=O)[C@H]1C[C@H]2C(=O)N3CCC[C@H]3C(=O)N2[C@H]1c1ccc(O)cc1`, the composite z-score in experiment [1] is -0.32; in experiment [2], 0.799; in experiment [3] it was -0.12; in experiment [4], 1.15; in experiment [5] it was 0.534; in experiment [6] it was -0.0852. In addition, the composite z-score in [7] is 1.34; in experiment [9], 0.446; in experiment [10], 0.176; in [11], 1.54; in experiment [15] it was 2.14; in experiment [17], -0.101. The composite z-score in [18] amounted to 1.85; in experiment [19], 1.04; in experiment [20], 0.124. For the same molecule, the z-score in experiment [8] was 1.42 (inactive); in experiment [12], 0.0531 (inactive); in [13] it was 0.0211 (inactive); in experiment [14], -1.41 (inactive); in [16], -0.0773 (inactive).

Regarding `C=CCNC(=O)[C@@H]1[C@H]2C(=O)O[C@H](c3ccccc3)[C@H](c3ccccc3)N2[C@H](c2ccccc2OCCO)[C@@]12C(=O)N(C(=O)OCCOC)c1ccc(C#CCC(C(=O)OC)C(=O)OC)cc12`, the composite z-score was 2.39 in experiment [1]; 0.691 in experiment [2]; 0.605 in experiment [3]; 1.16 in experiment [4]; 1.6 in experiment [5]; 2.26 in [6]. Also, the composite z-score stood at 1.31 in [7]; 3.09 in experiment [9]; 0.856 in experiment [10]; 1.53 in experiment [11]; 3.56 in [15]; 0.891 in experiment [17]. Further, the composite z-score in experiment [18] amounted to 1.9; in [19] it was 1.07; in [20], 0.573. Also, the z-score in experiment [8] is 0.847 (inactive); in experiment [12], 1.38 (inactive); in experiment [13] it was 2.06 (inactive); in experiment [14], 6.46 (inactive); in [16] it was 0.221 (inactive).

On to `O=C1C2C=CC(C(O)c3ccc(B(O)O)cc3)N(Nc3ccc([N+](=O)[O-])cc3)C2C(=O)N1c1ccccc1` (stereo not given), for which the composite z-score in [1] was -0.28; in experiment [2], 0.378; in experiment [3] it was 0.0121; in experiment [4] it was 0.84; in experiment [5] it was 1.46; in experiment [6] it was 1.56. Moreover, the composite z-score in experiment [7] was 1.05; in [9] it was 1.25; in [10], -0.236; in [11] it was 1.26; in [15], 2.54; in experiment [17] it was 0.143. Moreover, the composite z-score in experiment [18] stood at 0.288; in [19], 1.03; in [20], 0.105. The z-score in experiment [8] was 0.663 (inactive); in experiment [12], -26.5 (active); in experiment [13], -16.1 (active); in experiment [14] it was 0.847 (inactive); in experiment [16], -0.465 (inactive).

With `C#C[C@H](O[Si](C#CCCCCCC)(C(C)C)C(C)C)c1ccccc1`, the composite z-score in experiment [1] is -0.441; in [2], -0.0593; in [3] it was -0.0994; in [4] it was 0.323; in experiment [5], -0.55; in [6] it was -0.204. Moreover, the composite z-score is 0.0885 in [7]; -0.748 in [9]; -0.217 in experiment [10]; 0.631 in [11]; 0.432 in experiment [15]; -0.114 in experiment [17]. In addition, the composite z-score was 0.186 in [18], 0.13 in experiment [19] and -0.171 in experiment [20]. Further, the z-score in experiment [8] was 0.0077 (inactive); in [12], 0.0821 (inactive); in experiment [13], 0.384 (inactive); in experiment [14] it was -0.653 (inactive); in experiment [16], 0.411 (inactive).
